Results: PubChem BioAssay (NCATS)
Several values for one entry are separate records, joined by “and”; a condition that tells them apart may be missing. Equal entries are not always repeated. Results filed as inconclusive are left out. Values without a mark were called inactive. Activity calls are given as the source filed them. Calls follow the shape of the dose curve; as a rule, active = well fitted inhibition curve with a large enough effect; inconclusive = small, poorly fitted or top-dose-only effect; inactive = flat fitted curve, though single readings scatter.

system: KB-3-1; assay: Cytotoxic Profiling of Annotated Libraries Using Quantitative High-Throughput Screening (AID 1296008); settings: Five cell lines viability, CellTiter-Glo ATP luminescence, 48-72 h; max response: hits give low values; also: nearly all actives have a fitted effect of over 60% in size
Outline: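 Cytotoxicity was measured as CellTiter-Glo ATP luminescence, read after 10 min at room temperature. Compound treatment of the cells lasted 48 or 72 hr at 37 degrees Celsius in a qHTS format.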
% is scaled to controls: 0 for no effect and ±100 for the full control effect; potency is read from the fitted curve at half-maximal effect.

SMILES	max response	Potency
C[C@]12CC[C@@H]3c4ccc(OS(=O)(=O)O)cc4CC[C@H]3[C@@H]1CCC2=O	3.98%	
CC(=O)N[C@@H](C=O)[C@H](O)[C@H](O)[C@@H](O)CO	5.53% and 4.97%	
CC1(C)S[C@@H]2[C@H](NC(=O)[C@H](N)c3ccccc3)C(=O)N2[C@H]1C(=O)OCOC(=O)[C@@H]1N2C(=O)C[C@H]2S(=O)(=O)C1(C)C	-17%	
CCCC(=O)O[C@]1(C(=O)COC(=O)CC)[C@@H](C)C[C@H]2[C@@H]3CCC4=CC(=O)C=C[C@]4(C)[C@@]3(F)[C@@H](O)C[C@@]21C	-7.8%	
Oc1cccc(-c2c3nc(c(-c4cccc(O)c4)c4ccc([nH]4)c(-c4cccc(O)c4)c4nc(c(-c5cccc(O)c5)c5ccc2[nH]5)CC4)C=C3)c1		16.4 µM (active)
CCCC(CCC)C(N)=O	-11%	
C=C[C@]1(C)C[C@@H](OC(=O)CO)[C@]2(C)[C@H](C)CC[C@]3(CCC(=O)[C@H]32)[C@@H](C)[C@@H]1O	-28.5%	
NCCC[C@H](N)C(=O)O	-6.2%	
Cc1cc(-n2c(=O)[nH]c(=O)n(C)c2=O)ccc1Oc1ccc(S(=O)(=O)C(F)(F)F)cc1	28.3%	
O=C(Cn1cnnn1)N[C@@H]1C(=O)N2C(C(=O)O)=C(CSc3nncs3)CS[C@H]12	-22.7% and -13.7%	
Cc1ccc(-c2c(C(=O)CCl)n(CCCO)c3ncnc(N)c23)cc1	-3.1%	
O=C[C@H](O)[C@@H](O)[C@H](O)[C@H](O)CO	-5.79%	
CC(CN1c2ccccc2Sc2ccc(S(=O)(=O)N(C)C)cc21)N(C)C (centres undefined)	-2.65%	
CS(=O)(=O)OCCCNCCCOS(C)(=O)=O	-5.57%	
CCC(C)(C)OC(=O)N[C@@H](Cc1c[nH]c2ccccc12)C(=O)N[C@@H](CCSC)C(=O)N[C@@H](CC(=O)O)C(=O)N[C@@H](Cc1ccccc1)C(N)=O	0.713%	
CCN(CC)c1ccc(N=Nc2ccc(S(=O)(=O)N(C)C)cc2)c(S(=O)(=O)NCC[n+]2ccccc2)c1	-15.2%	
Cc1c(O)cc2c(c1C)O[C@](C)(CCC[C@H](C)CCC[C@H](C)CCCC(C)C)CC2	-6.57%	
Cc1ccc(/C(=C\CN2CCCC2)c2cccc(/C=C/C(=O)O)n2)cc1	-13.8%	
CCOC(=O)COc1ccc2c(=O)cc(-c3ccccc3)oc2c1	-2% and -15.3%	
CCCCCCCCCCCCCCCC(=O)OC[C@H](O)[C@H]1OC(=O)C(O)=C1O	-14.1%	

SMILES	max response	Potency
CCCN(CC)C(CC)C(=O)Nc1c(C)cccc1C (centres undefined)	-6.86%	
O=C(O)CC(O)(CC(=O)O)C(=O)O	-1.69%	
O=C1O[C@H]2[C@H](O)[C@@H]1OC(O)[C@H]2O (some centres undefined)	-7.29%	
CN1CCN(CCCN2c3ccccc3Sc3ccccc32)CC1	-4.85%	
c1cnc2cc3c(cc2n1)[C@@H]1CNC[C@H]3C1	-10.7%	
CC(C)c1cccc(C(C)C)c1NC(=O)Nc1ccc(Sc2ccc([N+](=O)[O-])cc2)cc1		10.3 µM (active)
O=S(=O)(O)Oc1ccc(C(c2ccc(OS(=O)(=O)O)cc2)c2ccccn2)cc1	-0.878%	
CCCCCCCC(=O)CC[C@@H]1[C@@H](C/C=C\CCCC(=O)OC(C)C)[C@@H](O)C[C@H]1O	7.18%	
CCC(=O)OCC(=O)[C@@]1(OC(=O)CC)[C@@H](C)C[C@H]2[C@@H]3CCC4=CC(=O)C=C[C@]4(C)[C@@]3(Cl)[C@@H](O)C[C@@]21C	-12.3%	
CC(C)(O)C1Cc2c(ccc(C(=O)CCc3ccccc3)c2O)O1 (centres undefined)	-17.9%	
CC(=O)CC(=O)Nc1ccc(Cl)c(C(F)(F)F)c1		23.1 µM (active)
C[C@H]1C[C@H]2[C@@H]3CCC4=CC(=O)C=C[C@]4(C)[C@@]3(F)[C@@H](O)C[C@]2(C)[C@@]1(O)C(=O)CCl	-8.19%	
CN=C(NC)NCc1ccccc1	-10.8%	
CCOC(=O)Cc1cccc(-c2cc(CCCCCCc3ccc(O[C@H]4O[C@H](COC(C)=O)[C@@H](OC(C)=O)[C@H](OC(C)=O)[C@@H]4OC(C)=O)c(-c4cccc(CC(=O)OCC)c4)c3)ccc2O[C@H]2O[C@H](COC(C)=O)[C@@H](OC(C)=O)[C@H](OC(C)=O)[C@@H]2OC(C)=O)c1	-10.9%	
C1CNCCN1	-7.97%	
CC(C)(C)[C@H](NC(=O)c1ccc(N)c(Cl)c1)C(=O)N1CCC[C@H]1C(=O)N[C@H](C#N)CC(=O)O	5.39%	
Nc1ncnc(Nc2ccc(Cl)cc2)n1	-7.22%	
CCC(C)[C@H]1O[C@]2(C=C[C@@H]1C)C[C@@H]1C[C@@H](C/C=C(\C)[C@@H](O[C@H]3C[C@H](OC)[C@@H](O[C@H]4C[C@H](OC)[C@H](NC(C)=O)[C@H](C)O4)[C@H](C)O3)[C@@H](C)/C=C/C=C3\CO[C@@H]4[C@H](O)C(C)=C[C@@H](C(=O)O1)[C@]34O)O2 (some centres undefined)		9.2 µM (active)
CC(C)(C)NC(=O)[C@H]1CC[C@H]2[C@@H]3CC=C4C=C(C(=O)O)CC[C@]4(C)[C@H]3CC[C@]12C	-6.72%	
